# Pf apPOL inh = Pf-apPOL inhibitors, biochemical, fluorescence | Recombinant Pf-apPOL, molecular beacon fluorescence, 1.5 h | Plasmodium falciparum apicoplast DNA polymerase (apPOL) | inhibition, % at 10 µM | actives 0.25% (n = 210,000)
# mHTT CaM bind = mutant huntingtin-calmodulin interaction inhibitors – biochemical, AlphaScreen, primary screen; inhibition, % at 15 µM; AlphaScreen His-mHTT/GST-CaM binding, luminescence; P42858; actives 3.6% (n = 190,000);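 note: 0% = both proteins with DMSO and 100% = one protein alone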
# Target sequence (P42858 whole entry, looked up, stated change not applied): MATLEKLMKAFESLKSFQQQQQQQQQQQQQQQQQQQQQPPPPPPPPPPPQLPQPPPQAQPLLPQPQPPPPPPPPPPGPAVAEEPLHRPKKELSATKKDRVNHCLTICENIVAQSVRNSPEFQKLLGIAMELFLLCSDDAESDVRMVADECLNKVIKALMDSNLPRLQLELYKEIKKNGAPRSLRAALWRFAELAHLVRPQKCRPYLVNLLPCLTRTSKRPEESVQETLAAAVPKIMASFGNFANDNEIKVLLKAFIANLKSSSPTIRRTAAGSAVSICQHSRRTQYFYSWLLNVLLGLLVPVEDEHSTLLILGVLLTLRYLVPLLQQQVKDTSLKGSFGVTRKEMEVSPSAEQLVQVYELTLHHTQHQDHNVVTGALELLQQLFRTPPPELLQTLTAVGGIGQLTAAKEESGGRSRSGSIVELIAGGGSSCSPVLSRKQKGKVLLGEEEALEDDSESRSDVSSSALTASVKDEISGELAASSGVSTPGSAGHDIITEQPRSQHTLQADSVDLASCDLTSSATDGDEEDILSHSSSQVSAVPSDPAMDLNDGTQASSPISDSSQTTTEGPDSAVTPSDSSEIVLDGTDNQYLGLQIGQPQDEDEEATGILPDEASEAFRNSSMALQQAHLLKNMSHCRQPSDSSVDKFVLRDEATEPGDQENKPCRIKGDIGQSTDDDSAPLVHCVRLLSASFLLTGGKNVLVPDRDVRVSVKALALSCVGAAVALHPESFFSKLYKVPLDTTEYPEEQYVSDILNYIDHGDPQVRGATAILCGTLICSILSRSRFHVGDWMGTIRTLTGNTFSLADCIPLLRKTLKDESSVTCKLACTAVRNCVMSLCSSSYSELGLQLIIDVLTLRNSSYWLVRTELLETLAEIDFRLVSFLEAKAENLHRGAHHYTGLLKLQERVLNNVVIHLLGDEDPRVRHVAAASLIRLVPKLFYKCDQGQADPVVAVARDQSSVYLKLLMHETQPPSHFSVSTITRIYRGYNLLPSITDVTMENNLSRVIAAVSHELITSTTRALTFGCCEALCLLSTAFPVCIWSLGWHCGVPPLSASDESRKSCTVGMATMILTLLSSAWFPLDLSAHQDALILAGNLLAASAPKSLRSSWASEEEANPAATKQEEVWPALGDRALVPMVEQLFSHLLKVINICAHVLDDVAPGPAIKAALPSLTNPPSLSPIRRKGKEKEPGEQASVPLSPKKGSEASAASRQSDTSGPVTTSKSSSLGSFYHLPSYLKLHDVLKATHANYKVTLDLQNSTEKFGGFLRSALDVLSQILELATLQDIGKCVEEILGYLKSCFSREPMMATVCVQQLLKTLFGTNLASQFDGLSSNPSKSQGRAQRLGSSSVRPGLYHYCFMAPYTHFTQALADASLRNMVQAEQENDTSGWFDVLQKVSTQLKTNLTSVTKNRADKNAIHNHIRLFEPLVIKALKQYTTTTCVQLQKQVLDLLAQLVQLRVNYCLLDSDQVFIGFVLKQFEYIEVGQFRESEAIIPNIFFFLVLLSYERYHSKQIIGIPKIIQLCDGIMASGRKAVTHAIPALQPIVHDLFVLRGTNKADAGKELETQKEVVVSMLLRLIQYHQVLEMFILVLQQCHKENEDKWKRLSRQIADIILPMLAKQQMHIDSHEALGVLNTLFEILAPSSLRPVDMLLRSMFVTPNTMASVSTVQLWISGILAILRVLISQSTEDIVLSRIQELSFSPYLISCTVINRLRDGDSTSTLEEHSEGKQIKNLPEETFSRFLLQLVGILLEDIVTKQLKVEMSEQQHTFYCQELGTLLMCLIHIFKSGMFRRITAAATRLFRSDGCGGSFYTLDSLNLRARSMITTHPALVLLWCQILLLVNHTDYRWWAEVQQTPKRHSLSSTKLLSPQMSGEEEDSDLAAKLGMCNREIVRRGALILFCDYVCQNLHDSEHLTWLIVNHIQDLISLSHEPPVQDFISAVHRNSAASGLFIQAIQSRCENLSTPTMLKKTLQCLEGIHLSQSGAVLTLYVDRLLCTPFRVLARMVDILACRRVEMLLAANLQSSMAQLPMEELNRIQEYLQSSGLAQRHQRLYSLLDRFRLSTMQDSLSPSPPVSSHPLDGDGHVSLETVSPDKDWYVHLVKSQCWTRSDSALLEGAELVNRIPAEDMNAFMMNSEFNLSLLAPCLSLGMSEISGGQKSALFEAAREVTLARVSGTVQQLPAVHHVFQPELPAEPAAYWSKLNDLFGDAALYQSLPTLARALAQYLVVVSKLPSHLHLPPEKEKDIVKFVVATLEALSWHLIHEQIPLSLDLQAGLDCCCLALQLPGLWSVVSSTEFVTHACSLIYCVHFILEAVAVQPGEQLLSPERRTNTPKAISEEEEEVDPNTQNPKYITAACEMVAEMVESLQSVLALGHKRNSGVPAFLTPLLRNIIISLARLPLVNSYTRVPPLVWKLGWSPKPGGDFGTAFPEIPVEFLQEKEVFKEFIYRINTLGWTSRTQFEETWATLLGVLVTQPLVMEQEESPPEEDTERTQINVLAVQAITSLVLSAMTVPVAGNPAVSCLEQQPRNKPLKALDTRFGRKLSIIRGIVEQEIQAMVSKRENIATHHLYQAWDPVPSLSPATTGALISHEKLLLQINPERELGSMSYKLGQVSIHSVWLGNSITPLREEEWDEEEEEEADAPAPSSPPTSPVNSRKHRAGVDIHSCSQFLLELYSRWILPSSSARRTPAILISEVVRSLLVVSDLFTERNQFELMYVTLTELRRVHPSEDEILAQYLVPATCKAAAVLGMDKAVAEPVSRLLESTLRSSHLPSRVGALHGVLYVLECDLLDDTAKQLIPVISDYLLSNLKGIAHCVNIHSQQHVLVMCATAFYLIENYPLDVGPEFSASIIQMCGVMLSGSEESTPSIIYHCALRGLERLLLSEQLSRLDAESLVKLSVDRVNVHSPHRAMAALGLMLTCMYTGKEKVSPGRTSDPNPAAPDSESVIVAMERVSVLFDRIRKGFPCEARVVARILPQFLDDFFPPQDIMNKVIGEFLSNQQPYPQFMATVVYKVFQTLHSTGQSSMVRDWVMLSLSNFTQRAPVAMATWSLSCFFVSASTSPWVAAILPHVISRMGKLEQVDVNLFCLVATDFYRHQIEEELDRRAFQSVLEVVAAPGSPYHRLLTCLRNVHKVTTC
# Numbers without * were called inactive; i = inactive; . = no result given; + = active, no number. Sampled rows, rich in hits. Any-hit rate of the full collection: about 3.6%. Cut-off read from the data, not from the text of the source: active = inhibition above about 50%; inactive = the rest.
SMILES,Pf apPOL inh,mHTT CaM bind
N#CC1=C(N)OC2=C(C(=O)CC(c3ccccc3)C2)C1c1c[nH]c2ccccc12 (configuration not stated),3,58*
c1ccc(-c2cc(CN3CCOCC3)[nH]n2)cc1,-5,1
N#CC1=C(S)NC(O)(c2ccccc2)C([n+]2ccccc2)C1c1ccccc1F (configuration not stated),-1,56*
Oc1cccc(CN2CCCn3cccc3C2c2ccc(F)cc2)c1O (configuration not stated),2,98*
COc1ccc2c(c1)OCC/C2=N\OC(=O)c1ccc(OC)c([N+](=O)[O-])c1,-10,i
Cc1cccc(CC(=O)N2CCc3c(nc4cc(-c5ccccc5)[nH]n4c3=O)C2)c1,-6,74*
Oc1ccc(C=Nc2ccc(Nc3ccccc3)cc2)cc1,-3,100*
CN1CCN(Cc2c(O)ccc3c2OC(=Cc2c[nH]c4ccccc24)C3=O)CC1,-10,-1
CCN(CC)S(=O)(=O)N1CCC(C(=O)NC2CCCc3ccccc32)CC1 (configuration not stated),-7,-13
COc1cc2c(cc1OC)C(COc1ccccc1OC)N(C(=O)c1ccccc1OC)CC2 (configuration not stated),-6,37
N=c1sc2ccccc2n1-c1ccccc1,-13,.
CCC1=NN(C(=O)c2cccc(Br)c2)C(O)(C(F)(F)F)C1 (configuration not stated),1,4
O=C1CC(c2cccc([N+](=O)[O-])c2)CC2=C1C(c1ccc(Cl)cc1)Nc1ccccc1N2 (configuration not stated),12,58*
COc1ccc(CC(=O)Nc2nnc(C3CC(=O)N(c4ccccc4)C3)o2)cc1 (configuration not stated),-2,92*
CCOc1ccc(N=C2C(=O)N(CN3CCCCC3)c3ccccc32)cc1,12,65*
CC(C)(C)OC(=O)N1CC(C(=O)O)C1,-11,0
CNC(=O)N1CCC(Cc2nc3cccnc3n2CCOC)C1 (configuration not stated),2,3
COc1ccc(C2C(C#N)=C(N)Oc3n[nH]c(C)c32)cc1COc1cccc(Cl)c1 (configuration not stated),2,69*
Cc1ccc(NC(=O)C2CC(=O)N(CCc3c[nH]c4ccc(F)cc34)C2)c(C)c1 (configuration not stated),-2,8
Cn1c(C(=O)NCc2ccccc2)cc2c1CCN(Cc1ccccc1)C2,-1,63*
COc1ccc(-c2ccc(CN3C(CC(C)C)C(=O)N(Cc4cn(CCC5OCCO5)nn4)CCS3(=O)=O)cc2)cc1OC (configuration not stated),-8,21
COc1cccc(C=C2Oc3cc(OCC(=O)O)ccc3C2=O)c1,6,9
CCc1cccc(NC(=O)c2ccc(Cl)cc2Cl)c1,-1,-31
O=C(Nc1ccc2c(c1)OCCO2)C1CCN(c2nnc3ccccn23)CC1,-5,-5
Cc1ccc(NC(=O)CSc2nnnn2-c2ccccc2F)cc1C,4,-7
SMILES,Pf apPOL inh,mHTT CaM bind
CC(C)COc1ccc2c(c1)Sc1ccccc1N2CCN(C)C,-20,93*
O=C(NCCN1CCCCC1)c1cccc(N2CCNC(c3ccccc3)C2)n1 (configuration not stated),-25,10
Cc1csc(NC(=O)C2CC3CCC2C3)n1 (configuration not stated),1,2
COc1ccc(Br)cc1/C=C(\C#N)c1nn(CCO)c(N)c1C#N,-1,47
Cc1cccc(Oc2ccc(N3C(=O)C=CC3=O)cc2)c1C,-9,49
C/C(=C1/C(=O)N(c2ccc([N+](=O)[O-])cc2)N=C1c1ccccc1)N(C)C,0,53*
COc1ccccc1Nc1nc(-c2cccnc2)cs1,-2,25
COc1cc(-c2nc3ccccn3c2N=Cc2cc([N+](=O)[O-])cc([N+](=O)[O-])c2O)ccc1O,1,2
CCCCOC(=O)Nc1ccc(C)cc1C,11,-22
CCn1cnc2ccc(-c3noc(CCc4c[nH]c5ccccc45)n3)cc21,-3,100*
O=C(Cn1[nH]c(-c2ccccc2)cc1=O)Nc1ccc(Cl)cc1,-2,63*
Cc1ccc(Nc2cc(C)nc3ccnn23)cc1,1,-5
CCC1CN2C=NC(N3CCN(C(=O)NCc4cccc(OC)c4)CC3)=CC2=N1 (configuration not stated),-2,0
COc1ccc(-c2nccc(C3CCCN(C(=O)c4ccccc4C)C3)n2)cc1 (configuration not stated),0,3
CCCc1cc(=O)[nH]c(SCC(=O)NC2CCCC2)n1,3,-7
CC1CN(C(=O)Nc2ccccc2Cl)c2ccccc2O1 (configuration not stated),-7,-40
CCCN1C/C(=C\c2ccc3c(c2)OCO3)C(=O)/C(=C/c2ccc3c(c2)OCO3)C1,1,63*
Cc1ccc2c(c1)/C(=C/c1ccc(Br)cc1)c1cccnc1-2,.,14
Oc1c(C(Nc2ccccn2)c2ccccc2Br)ccc2cccnc12 (configuration not stated),-1,99*
CSc1ccccc1NC(=O)c1cc(=O)c(OCc2ccc(F)cc2)co1,-11,-12
Cc1nc2c(C(=O)NCCC3=CCCCC3)cnn2c(C)c1Cc1ccccc1,-8,2
COc1ccccc1NC(=O)c1ccc(F)cc1,-2,-6
C=CCc1c(C)nc2nc(SCC(=O)Nc3ccc(C)c(C)c3)nn2c1C,-4,53*
CCOC(=O)c1cc(=O)c2ccc(OCC(=O)Nc3cccc(C#N)c3)cc2o1,6,.
Cc1ccc(S(=O)(=O)c2nc(-c3cccc(Cl)c3)oc2N2CCOCC2)cc1,-10,-6
SMILES,Pf apPOL inh,mHTT CaM bind
CCOC(=O)CN1CC23C=CC(O2)C(C(=O)Nc2cccc(C(C)=O)c2)C3C1=O (configuration not stated),-3,-7
O=C(O)Cc1c[nH]c2ccccc12,-1,10
COCCc1nc(C2CCCN(Cc3ccccn3)C2)n[nH]1 (configuration not stated),-22,89*
COc1cccc(C2C=C(c3ccc(C)cc3)Nc3ncnn32)c1 (configuration not stated),-5,18
Cc1c(Cl)cccc1NC(=O)CN1CCc2ccccc2C1C(=O)N1CCC(C)CC1 (configuration not stated),-6,69*
O=C(O)c1cc(Cl)ccc1-c1ccc(/C=C/c2cc(C(F)(F)F)[nH]c(=O)n2)o1,-1,13
O=C(O)c1cccc2c1NC(C(=O)O)C1CC=CC21 (configuration not stated),4,77*
O=C(CSc1ccc2nnc(-c3ccncc3)n2n1)NCc1ccccc1Cl,-2,0
Cc1ccsc1CN1CCCC(c2nncn2C(C)C)C1 (configuration not stated),-7,2
CC(=O)CC1c2cc(F)ccc2C=C(c2ccsc2)N1c1ccc(C#Cc2cncn2C)cc1 (configuration not stated),0,75*
Cc1ccc(NC(=O)CN(c2cccc(C)c2C)S(=O)(=O)c2ccccc2)c(C)c1,-8,-5
O=C(NCc1cccc(Cl)c1)C1CCN(C(=O)c2cc3ccsc3[nH]2)CC1,-2,13
CCc1onc(C)c1C1CCCN1C(=O)Nc1ccc(C)c(Cl)c1 (configuration not stated),-2,-5
CCN1C(=O)Cc2cc(C(=O)N3CCN(c4ccccc4C)CC3)ccc21,1,68*
COc1ccc2cc(C3CC(c4ccc(C)cc4)=NN3C(=O)c3ccco3)c(Cl)nc2c1 (configuration not stated),8,17

# Compound activity from PubChem BioAssay.
